Measurements as given in PubChem BioAssay AID720553 (National Center for Advancing Translational Sciences (NCATS), 2013).
Among all 340,000 compounds or so, about 3,300 (0.97%) were called active. This excerpt belongs to a sample that is enriched for actives. Values without a mark were called inactive.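 The calls were made as follows: active = maximum activity change below -70%; inconclusive = maximum activity change from -70% to -50%; inactive = maximum activity change above -50%.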
% is scaled to controls: 0 for no effect and ±100 for the full control effect.

What follows are molecules tested on Potassium voltage-gated channel subfamily H member 2, brain isoform KCNH2 3.1 (human) (assay: qHTS for Inhibitors of KCHN2 3.1: Mutant qHTS). Conditions: U2OS KCNH2 3.1, thallium flux FluxOr; active compounds read low.
Summary of the method: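 Thallium flux read-out: FluxOr dye with Red40 quencher in HBSS/HEPES, 45 min at RT. Rate constants from kinetic reads were normalized to positive and negative DMSO controls. Cells: U2OS virally expressing the 3.1 isoform.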
With O=C(COc1ccc([N+](=O)[O-])cc1Cl)Nn1cnnc1 the activity change was -17.4%. In the case of C[C@@H]1CN([C@@H](C)CO)C(=O)CCCn2nncc2CO[C@@H]1CN(C)S(=O)(=O)c1ccc(-c2ccccc2)cc1, the activity change is reported as 8.36%. In the case of CCCCN(C)CCCNC(=O)c1cc(-c2cccs2)nc2ccccc12, the activity change is reported as -71.7% (active). With COc1ccc(C(CCNCc2ccccc2F)c2ccc(F)cc2)cc1 (stereo unspecified) the activity change was -100% (active). With Cc1ccc([C@H]2C[C@H](O)[C@@H](n3cc(COC(=O)c4ccccc4)nn3)CN2C(=O)C2CCCCC2)cc1 the activity change was -7.68%. COc1ccc(NC(=O)CCCC2CCCCC2)c(OC)c1 was tested, and the activity change was 8.96%. In the case of COc1ccc(-n2cc(CNC3CCOCC3)c(-c3cccc(F)c3)n2)cc1, the activity change is reported as -75% (active). Molecule O=C(O)c1ccccc1Cc1ccc(F)c2ccccc12 has an activity change of 1.01%. With COc1cc(-c2noc(C3CCCN(S(=O)(=O)c4cccc(Cl)c4)C3)n2)cc(OC)c1OC (stereo unspecified) the activity change was -93.6% (active). C[C@H]1CN([C@@H](C)CO)C(=O)c2cc(C3=CCCCC3)cnc2O[C@@H]1CN(C)C(=O)Cc1ccccc1 was tested, and the activity change was -6.94%. For CCc1cccc(CC)c1N1C(=O)CC(Sc2ccccc2N)C1=O (stereo unspecified), the activity change was -2.21%. For CCCCCCN1C[C@@H](O)[C@H](n2cc(COC(=O)c3ccccc3)nn2)C[C@@H]1c1ccc(Cl)cc1, the activity change was -8%. COc1ccccc1-n1c(SCC(=O)Nc2ccc(Cl)cc2)nc(O)c(Cc2ccccc2)c1=O gave an activity change of 4.83%. In the case of Cc1[nH]c2ccccc2c1CCN(Cc1cccs1)C(=S)NC(C)(C)C, the activity change is reported as -70.5% (active). Work on Cc1ccccc1-c1ccc2c(c1)O[C@@H](CN(C)Cc1ccc(C(=O)O)cc1)[C@@H](C)CN([C@H](C)CO)S2(=O)=O yielded an activity change of 16.7%. Molecule CC(Oc1ccc(Cl)cc1)C(=O)Nc1ncccn1 (stereo unspecified) has an activity change of 5.84%. For CCOC(=O)C1(CCOc2ccccc2)CCN(Cc2cc(OC)cc(OC)c2)CC1, the activity change was -108% (active). With O=C(C1CCN(C2CCN(Cc3cccc4c3OCO4)CC2)CC1)N1CCOCC1 the activity change was 1.54%. With Cc1ccc(S(=O)(=O)/N=C2\C=C(NS(=O)(=O)c3ccc(C)cc3)C(=O)c3ccccc32)cc1 the activity change was 17.4%. CNC(=O)C1CCN(S(=O)(=O)c2c(C)noc2/C=C/c2cccc(C)c2)CC1 gave an activity change of -0.856%. Work on CN(C)C(CNC(=O)c1cccc(S(=O)(=O)N2CCc3ccccc3C2)c1)c1ccccc1 (stereo unspecified) yielded an activity change of -1.69%. O=C1NN(c2ccccc2)C(=O)/C1=C/c1ccc(-c2cccc(C(=O)O)c2)o1 showed an activity change of 28.7%. Work on CC1(c2cccc(Br)c2)NC(=O)N(CC(=O)NCCC2=CCCCC2)C1=O (stereo unspecified) yielded an activity change of -2.93%. CSc1nnc(CNC(=O)c2ccccc2)n1-c1ccc(F)cc1 was tested, and the activity change was -88.2% (active). COc1ccc([C@H]2C[C@@H](n3cc(COC(=O)c4ccccc4)nn3)[C@H](O)CN2C(=O)c2cccs2)cc1 was tested, and the activity change was 5.99%. For CCc1c(N=O)c(-c2ccccc2)n(O)[n+]1[O-], the activity change was -12.8%. Molecule Cc1cccc(C(=O)NC2CCN(CC(=O)Nc3cccc(Cl)c3)CC2)c1 has an activity change of -1.48%. Work on C#CCOCCOCCOCCNc1nc(N2CCN(C(=O)C(Cc3ccc(O)cc3)n3cc(C(N)CC(C)C)nn3)CC2)nc(N2CCN(C(=O)C(Cc3ccc(O)cc3)n3cc(C(N)C(C)CC)nn3)CC2)n1 (stereo unspecified) yielded an activity change of -9.18%. In the case of C#CC(CCN1CCCCC1)(OC)c1ccccc1 (stereo unspecified), the activity change is reported as 58.1%. Molecule O=C(N/C(=C\c1ccc([N+](=O)[O-])cc1)C(=O)N1CCCCC1)c1ccco1 has an activity change of -4.37%. COc1cccc(NC(=O)CN(C)C(C)C(=O)Nc2ccc(C#N)cc2)c1 (stereo unspecified) was tested, and the activity change was 3.52%. COc1ccccc1C(=O)NC(=S)Nc1ccc(N2CCOCC2)cc1 gave an activity change of 6.65%. In the case of Cc1ccc2c(CN3CCN(S(=O)(=O)c4ccccc4C(F)(F)F)CC3)cc(=O)oc2c1, the activity change is reported as -74.7% (active). For O=S(=O)(c1cccs1)N1CCN(Cc2ccccc2)CC1, the activity change was -4.85%. For CCCCN(CCCC)C(=O)CCS(=O)(=O)c1ccc2c(c1)n(C)c(=O)c(=O)n2C, the activity change was -1.58%. With COc1ccc(OC)c(C(=O)NC2CCCc3c2cnn3-c2cc(C)cc(C)c2)c1 (stereo unspecified) the activity change was -6.38%. For CC(=O)Nc1ccc(C=CC(=O)c2ccc([N+](=O)[O-])cc2)cc1, the activity change was -4.78%. CCCCN1CC(C)(C)[C@H](CC(=O)Nc2ccc(Br)cc2)C1=O was tested, and the activity change was 5.46%. In the case of O=C(Nc1nncs1)c1ccccc1NS(=O)(=O)c1cccs1, the activity change is reported as -71.4% (active). For CC1=C(C(=O)Nc2cccc(C(=O)NCC(C)c3ccccc3)c2)SCCO1 (stereo unspecified), the activity change was 3.22%. For CCc1cc(C(=O)N(CC)CC(=O)Nc2c(F)cccc2F)sc1C, the activity change was 6.15%. CC1=C(C(=O)N2CCOCC2)CC(CC(=O)NCC2CCCCC2)C(=O)N1Cc1ccc(F)cc1 (stereo unspecified) gave an activity change of -12.1%. O=S(=O)(c1cccs1)N1CCN(CCOc2ccccc2)CC1 was tested, and the activity change was -99.6% (active). Molecule C[C@H]1CN([C@@H](C)CO)C(=O)CCCn2cc(nn2)CO[C@@H]1CN(C)S(=O)(=O)c1ccc(-c2ccccc2)cc1 has an activity change of -9.74%. C#CCN(C[C@H]1[C@H](OC(=O)NC2CCCC2)[C@H](OC(=O)NC2CCCC2)C[C@H]2C(=O)N(c3ccccc3)C(=O)[C@@H]12)S(=O)(=O)c1ccc(C)cc1 was tested, and the activity change was -1.45%. C#Cc1cc(N2CCN(C(=O)c3ccoc3)CC2)n2nc(-c3cccc(Cl)c3)cc2n1 gave an activity change of 2.49%. For Cc1cccc(-n2cc(CN3CCN(C(=O)c4ncn[nH]4)CC3)c(-c3cccc(F)c3)n2)c1, the activity change was 0.932%. COc1ccc(NC(=O)CN2C(=O)NC(C)(c3ccccc3)C2=O)cn1 (stereo unspecified) was tested, and the activity change was -3.34%. Work on O=C(Nc1cccc(C(=O)O)c1)/C(=C\c1ccccc1)NC(=O)c1ccc(Br)o1 yielded an activity change of 3.42%. COc1ccc(C(=O)N2CCC(C(=O)Nc3ccc(C)cc3)CC2)cc1 gave an activity change of -27%. For CC(=O)Nc1c(-c2ccc(C)cc2)nc2ccc(Cl)cn12, the activity change was 2.86%.
